Only a selection was taken, and hits are over-represented in it overall.
TexasRed fluor: Total Fluorescence Counterscreen for Inhibitors of the Interaction of Thyroid Hormone Receptor and Steroid Receptor Coregulator 2. TRb/SRC2 Texas Red total fluorescence interference. Potency, µM (titrated, usually from 106 µM), inactives show top-dose fluorescence change, negative = quenching. 280,000 compounds, 0.29% hits; active means well fitted curve in either direction with a large enough effect; inconclusive means small, poorly fitted or top-dose-only effect; further: potency means the concentration at half of the fitted maximal effect; on the % scale 0 is the no-effect control and ±100 the full control effect
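Human TRβ ligand-binding domain (0.6 uM) and Texas Red SRC2 peptide (20 nM) in Tris buffer with 1 uM T3 and 5% DMSO were incubated with pinned compound for 5 hr at ambient temperature. Total fluorescence was computed as S + 2P (555/632 nm).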
GoLoco inh red: qHTS Assay for Inhibitors of RGS12 GoLoco Motif Activity (Red Fluorophore); Guanine nucleotide-binding protein G(i) subunit alpha-1 (Homo sapiens), P63096; Gai1:RGS12 GoLoco peptide FP, rhodamine, 10 min; Potency, µM (titrated, usually from 61.6 µM), inactives show at the top dose activity, negative = inhibition, most hits filed as inhibitors; 230,000 compounds, 0.44% hits; AID 880, 2007; active means well fitted inhibition curve with a large enough effect, not every such curve was filed as active; inactive means no such curve, though single readings can be large or run the other way; further: potency means the concentration at half of the fitted maximal effect; on the % scale 0 is the no-effect control and ±100 the full control effect; nearly all actives have a fitted effect of over 30% in size
CBFb-RUNX1 inh: qHTS Assay for Compounds Blocking the Interaction Between CBF-beta and RUNX1 for the Treatment of Acute Myeloid Leukemia; AID 1477, 2009; Potency, µM (series often up to 59.8 µM), for inactives: at the highest dose activity, negative = inhibition, actives largely listed as inhibitors; 230,000 tested, under 10 active; Runt-related transcription factor 1 (Homo sapiens) + Core-binding factor subunit beta …; AlphaScreen CBFb-His/RUNX1-biotin binding, biochemical; further: % of control where 0% means no effect
Target sequence (Q01196 whole entry, looked up): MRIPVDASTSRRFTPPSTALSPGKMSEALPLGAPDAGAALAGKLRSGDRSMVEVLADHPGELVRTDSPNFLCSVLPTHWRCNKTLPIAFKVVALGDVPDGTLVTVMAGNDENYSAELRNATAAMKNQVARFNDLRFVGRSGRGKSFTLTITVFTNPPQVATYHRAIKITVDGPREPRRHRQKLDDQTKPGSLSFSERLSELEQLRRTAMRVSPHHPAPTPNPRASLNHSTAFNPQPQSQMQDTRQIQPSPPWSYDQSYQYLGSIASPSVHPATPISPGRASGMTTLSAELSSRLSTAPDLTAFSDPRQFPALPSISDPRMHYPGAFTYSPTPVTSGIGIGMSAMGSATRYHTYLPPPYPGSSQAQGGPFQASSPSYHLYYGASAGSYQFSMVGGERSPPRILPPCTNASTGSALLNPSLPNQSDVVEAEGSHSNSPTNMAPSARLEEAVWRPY
Target sequence (Q13951 whole entry, looked up): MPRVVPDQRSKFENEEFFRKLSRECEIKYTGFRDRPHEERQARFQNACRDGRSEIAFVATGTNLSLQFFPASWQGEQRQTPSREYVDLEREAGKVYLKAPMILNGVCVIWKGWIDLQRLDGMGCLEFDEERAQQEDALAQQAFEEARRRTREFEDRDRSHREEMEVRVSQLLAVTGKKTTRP
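Inhibition was taken as any reduction in AlphaScreen signal from the CBF-beta–RUNX1 pair (His and biotin tags, 30 nM each), measured after compound (15 min) and bead (90 min) incubations at room temperature.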
TRb-SRC2 inh: qHTS for Inhibitors of the Interaction of Thyroid Hormone Receptor and Steroid Receptor Coregulator 2; Potency, µM (doses to about 106 µM), without a hit: at the highest dose activity change, negative = inhibition, usual class: inhibitors; TRbeta-SRC2 peptide binding, fluorescence polarization; receptor liganded with 1 µM T3; Thyroid hormone receptor beta (Homo sapiens), P10828; 280,000 compounds, 0.065% hits;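 further: potency means the concentration at half of the fitted maximal effect; plate controls were bound peptide for no effect and peptide without receptor for full effect; nearly all actives have a fitted effect of over 50% in size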
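Human TRb ligand-binding domain (0.6 uM) is mixed with 20 nM Texas Red SRC2 peptide and 1 uM T3; after compound addition and 5 hr at ambient temperature, polarization is measured and normalized to unbound and bound controls.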
ERG Ets-DNA blk: qHTS for Small Molecule Inhibitors of the ERG Ets/DNA interaction; fluorescence polarization, His-ERG Ets domain / labelled DNA; Potency, µM (doses to about 76.9 µM), for the others: at the highest dose FP activity, negative = inhibition, usual class: inhibitors; AID 624246, 2012; 370,000 compounds, 0.028% hits; Transcriptional regulator ERG (Homo sapiens), P11308; active means well fitted inhibition curve with a large enough effect in the polarisation, with a control signal flat; inconclusive means small, poorly fitted or top-dose-only effect, or effect the other way, or a change in a side signal; inactive means no such curve, though single readings can be large or run the other way; the % refers to the polarisation;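 further: polarization taken with two DNA probes labelled with fluorescein and Texas red; potency means the concentration at half of the fitted maximal effect; % of control where 0% means no effect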
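His-tagged ERG Ets domain (1 uM in the protein solution; 300mM KCl, 50mM Tris-HCl, 1mM EDTA, 1mM DTT, pH 7.5) received compound, then a probe mix of 5 nM fluorescein-DNA and 100nM Texas-615-DNA. Fluorescence polarization was read for both dyes.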
Starred values were filed as active, the others as inactive; [ ] = remark or other dose. Unless noted, the call rests on the fitted dose curve; in most records, active means well fitted curve in the direction sought with a large enough effect; inconclusive means small, poorly fitted or top-dose-only effect, or another doubt; inactive means no such curve, though single readings can be large; an effect the other way counts as inactive or inconclusive.

Cn1cc(/C=C2\SC(=S)N(NC(=O)c3ccccc3)C2=O)c2ccccc21 was read as TexasRed fluor inconclusive, GoLoco inh red -18.3%, CBFb-RUNX1 inh -2.8%, TRb-SRC2 inh 17.8µM* and ERG Ets-DNA blk 16.8%.
For CCn1c(CSc2nnc(-c3ccncc3)n2CCOC)nc2cc(C(=O)O)ccc21 the results were TexasRed fluor 50.1µM*[fluorescent], GoLoco inh red 11.2µM*, CBFb-RUNX1 inh 8.9%, TRb-SRC2 inh 12.6µM* and ERG Ets-DNA blk 5.01µM*.
For CN(C)c1ccc(C=Nc2ccc(N(C)C)cc2)cc1 the results were TexasRed fluor inconclusive, GoLoco inh red 10.0%, CBFb-RUNX1 inh -29.7%, TRb-SRC2 inh 50.1µM* and ERG Ets-DNA blk -1.9%.
O=Cc1ccccc1Cl was read as TexasRed fluor -1.9%, GoLoco inh red -4.1%, CBFb-RUNX1 inh 1.0%[21.7 µM] and TRb-SRC2 inh 1.0%.
O=S(=O)(Nc1cccc(-c2ccc(N3CCCCCC3)nn2)c1)c1ccc(C(F)(F)F)cc1 was read as ERG Ets-DNA blk 7.2%.
For BrC1CCC(Br)C(Br)CCC(Br)C(Br)CCC1Br (centres undefined) the results were TexasRed fluor -3.2%[201 µM] and TRb-SRC2 inh -5.5%[201 µM].
For COc1ccc(C(=O)N/C(=C\c2cccc3ccccc23)C(=O)N2CCN(C)CC2)cc1 the results were ERG Ets-DNA blk 4.6%.
Cc1ccc2c(C)c(C(=O)N(C)C(C)c3ccon3)oc2c1C (centres undefined) was read as ERG Ets-DNA blk 31.6µM*.
For C[Si]1(C)N[Si](C)(C)N[Si](C)(C)N1 the results were TexasRed fluor -3.2%[201 µM] and TRb-SRC2 inh 10.7%[201 µM].
O=[N+]([O-])c1cc(/C=N/N2CCOCC2)cs1 was read as ERG Ets-DNA blk 31.6µM*.
CSc1nsc(/C=C/Nc2ccc(F)cc2)c1C#N was read as TexasRed fluor -1.2%, GoLoco inh red 29.4%, CBFb-RUNX1 inh -5.9%, TRb-SRC2 inh -5.7% and ERG Ets-DNA blk 20.8%.
Screening CCN(c1nc(N)c(C(=O)N=C(N)N)nc1Cl)C(C)C returned TexasRed fluor -1.3%, GoLoco inh red 10.2%, CBFb-RUNX1 inh -6.1%, TRb-SRC2 inh -1.3% and ERG Ets-DNA blk 4.7%.
`O=C(O)CCCNc1cc(N2CCC3(CC2)OCCO3)c2noc3c2c1C(=O)c1ccccc1-3` gave TexasRed fluor 44.7µM*[fluorescent], GoLoco inh red 125.6% and TRb-SRC2 inh 22.4µM*.
`O=C1c2ccccc2-c2onc3c(Oc4ccccc4)cc(O)c1c23` gave TexasRed fluor 35.5µM*[fluorescent], GoLoco inh red 112.8% and TRb-SRC2 inh -11.9%.
`O=C1CCC(C2CCCCC2)CC1` gave TexasRed fluor -0.3%[201 µM] and TRb-SRC2 inh 2.3%[201 µM].
Cc1ccc(C)c(NC(=O)C(Cc2ccccc2)N2Cc3ccccc3C2=O)c1 (centres undefined) was read as TexasRed fluor 126µM*[quencher], TRb-SRC2 inh -21.3% and ERG Ets-DNA blk 0.2%.
`N=C1[C@@H](O)[C@]2(I)c3ccccc3N3C(=N)[C@H](O)[C@@H]4c5ccccc5N1[C@@H]4[C@@H]32` gave GoLoco inh red 2.24µM*.
`CCCCn1cc(S(=O)(=O)c2ccc(Cl)cc2)c(=O)c2cc(F)c(N3CCCC(C)C3)cc21` (centres undefined) gave TexasRed fluor 100µM*[quencher], TRb-SRC2 inh -14.8% and ERG Ets-DNA blk 2.7%.
